PMC13494018
Values without a mark were called inactive. The rule behind the calls is not given here.

Target: VTCN1, Q7Z7D3
Sequence (Q7Z7D3 whole entry): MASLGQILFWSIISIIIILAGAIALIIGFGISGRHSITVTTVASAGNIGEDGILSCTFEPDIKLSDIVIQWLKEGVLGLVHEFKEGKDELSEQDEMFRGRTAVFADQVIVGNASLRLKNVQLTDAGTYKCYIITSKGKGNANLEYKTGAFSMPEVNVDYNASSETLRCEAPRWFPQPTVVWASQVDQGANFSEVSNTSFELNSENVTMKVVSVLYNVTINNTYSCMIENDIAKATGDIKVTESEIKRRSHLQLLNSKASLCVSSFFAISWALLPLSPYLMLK

B1: design_606_b60ff77f-1541-4e5f-8260-46d5e5f6b85e_1596_dldesign_0_cycle1_af2pred (protein)
chain: SAAVKEKVAELTKKVNEARDNAFETGNWEEELAKIEKLAAEIAKVGNAEQAEAAEKGVNAMKSMAEALKEMEKK
binding in a display sort: not found

B2: design_606_b60ff77f-1541-4e5f-8260-46d5e5f6b85e_1318_dldesign_0_cycle1_af2pred (protein)
chain: DVAAALAAAKAAAAAKMAEVKKYGAETAEAVKDAIDMGNIYGAGSLAEVMVGPEAGKIAKAAAEAAAKARELAAKA
binding in a display sort: not found

B3: design_606_b60ff77f-1541-4e5f-8260-46d5e5f6b85e_1625_dldesign_0_cycle1_af2pred (protein)
chain: MAKEKAKKEAKKLTEEAAKKIREAALKEENPLEVAKEITEEVLKKIEEIGKKAGLSEEEIEKLKKEAKKKLAAAAHEAYQERAEEEFE
binding in a display sort: not found

B4: design_606_b60ff77f-1541-4e5f-8260-46d5e5f6b85e_2386_dldesign_0_cycle1_af2pred (protein)
chain: KEEEFEKLKQKAAQLILESYDALSKNIEEAKKYLKEALKAAEEAKKVDPEKGEEVLKKVEKTSKSILKSMELAKKA
binding in a display sort: not found

B5: design_606_b60ff77f-1541-4e5f-8260-46d5e5f6b85e_2092_dldesign_0_cycle1_af2pred (protein)
chain: MEEEKKKKAKELGEKLVEEVKKAAEEAKKTAETGTPEDAEKAKLDLSKKVHEALSELAEIGQKYDWEEAEKAKKEVIEIGKKAVA
binding in a display sort: not found

B6: design_606_b60ff77f-1541-4e5f-8260-46d5e5f6b85e_2076_dldesign_0_cycle1_af2pred (protein)
chain: ATQAEASQAAAEASEARAELEQAAKKLKEEGKEELAKKAEEAAEEARKLLKQAQKADTDTAYKLAQEAKKKLEKELKKAKKA
binding in a display sort: not found

B7: design_606_b60ff77f-1541-4e5f-8260-46d5e5f6b85e_1401_dldesign_0_cycle1_af2pred (protein)
chain: GAKAIAAKAAAYGYEIAAEIYRLDKEVGEKVRKYVVEKAKEAAASDEETAKKIGEEVKKEAEKALEEVKKK
binding in a display sort: not found

B8: design_606_b60ff77f-1541-4e5f-8260-46d5e5f6b85e_2039_dldesign_0_cycle1_af2pred (protein)
chain: SEEEEASKRNKELADKIREAVRNMREAYAAMQAALAAGDAAAAKAAADKALAQAKVLEELGLTSQAQSNAAKIKADLAAGLAALAA
binding in a display sort: not found

B9: design_606_b60ff77f-1541-4e5f-8260-46d5e5f6b85e_1400_dldesign_0_cycle1_af2pred (protein)
chain: MAEAAQKAWENIAEAEYYAKKLKENPELKEEAKKIEEKIKKAKELLKKAQKTGDGELAKEAEKLAKEAAKEAKELVEK
binding in a display sort: not found

B10: design_606_b60ff77f-1541-4e5f-8260-46d5e5f6b85e_1000_dldesign_0_cycle1_af2pred (protein)
chain: MSEYEKNLARAEAYADQLLDSAKKTGAAKGPEAEVAATKEAKDAATKYANSLGEEVGKEIKAKMEKEVKAVADAAAKALAA
binding in a display sort: not found

B11: design_606_b60ff77f-1541-4e5f-8260-46d5e5f6b85e_1785_dldesign_0_cycle1_af2pred (protein)
chain: MTPEERRARGEEELARLAKKIEEARKKAEEDGKKGSQDLFSLAERLENLAESAPEIAEEARALGEEARKLAEKLYS
binding in a display sort: not found

B12: design_606_b60ff77f-1541-4e5f-8260-46d5e5f6b85e_1331_dldesign_0_cycle1_af2pred (protein)
chain: SELEKGREVIKKAAEKAKKAAKEAAEKKGDPKKGEEKIKEIKELEEEGAKAEDPKVKSEKAAKIRQIKAEAEFELKK
binding in a display sort: not found

B13: design_606_b60ff77f-1541-4e5f-8260-46d5e5f6b85e_1772_dldesign_0_cycle1_af2pred (protein)
chain: SKKEEVKERVKEVLERAKKVAERGKKAGVDINEASEMMALAYEAKAAAEAGHIEEAEKLMKKAEEKLKKLEKRAKELEA
binding in a display sort: not found

B14: design_606_b60ff77f-1541-4e5f-8260-46d5e5f6b85e_2122_dldesign_0_cycle1_af2pred (protein)
chain: GMEEEKERALEEIRRAREEIKKVAEELKEVDPELAKKAEKVLERAERGLEEGEKNPIAAIGMAEIVRDQLENGKKLLAEKKA
binding in a display sort: not found

B15: design_606_b60ff77f-1541-4e5f-8260-46d5e5f6b85e_1152_dldesign_0_cycle1_af2pred (protein)
chain: EEAEKYLKEIEKAKEEAEKLAEELKEEGDSKAAAKAATAAAVAESAALAAKANPEKAKEAAEKAKKALEKAKKYAKESREKKKA
binding in a display sort: not found

B16: design_606_b60ff77f-1541-4e5f-8260-46d5e5f6b85e_2244_dldesign_0_cycle1_af2pred (protein)
chain: ENKEKVKKAKETLKKARKEAEKAVKKGVLTPEQIARIQEKLHKASELIAEAEQEKGEEGKEKAEKALELAKEVLKEVKEAE
binding in a display sort: not found

B17: design_606_b60ff77f-1541-4e5f-8260-46d5e5f6b85e_2053_dldesign_0_cycle1_af2pred (protein)
chain: SSSLIEENKKEAKEEFNKFAIENGEKRIKEAKELLKKDPEKGKEALKKVLEEAKKLKEKNPEAGEKVEKAAEKALKEA
binding in a display sort: not found

B18: design_606_b60ff77f-1541-4e5f-8260-46d5e5f6b85e_1207_dldesign_0_cycle1_af2pred (protein)
chain: DEEKLKEAAEYLQEAAEYLAELKYLSKDPKNKELAEKAKKILKEAIEKGKKGTPEEALEIAKKAKEEIKKLAKKAKE
binding in a display sort: not found

B19: design_606_b60ff77f-1541-4e5f-8260-46d5e5f6b85e_1708_dldesign_0_cycle1_af2pred (protein)
chain: NEAEKKLKKVAEDAEKALSEAIKASKDDPEKQKELKEKLEQVKKLYEEGLKGTPEDMAKAAAEMRQLRSEADYVLSNAK
binding in a display sort: not found

B20: design_606_b60ff77f-1541-4e5f-8260-46d5e5f6b85e_2343_dldesign_0_cycle1_af2pred (protein)
chain: DAEEHAKEAEKAIKEAKAYIEEAIKTGDSEKAHEARQKLAEAEYEAKKVYELDPEKGAKLLKKVEEVKKLLKELQK
binding in a display sort: not found

B21: design_606_b60ff77f-1541-4e5f-8260-46d5e5f6b85e_1086_dldesign_0_cycle1_af2pred (protein)
chain: EKAEKLIKEIKKLAKEAKKSTPEEAKKLLEEAKKLAKEVAKLGPEAAKLAKKALSEAAAAYYENKAENEWKERKEKE
binding in a display sort: not found

B22: design_606_b60ff77f-1541-4e5f-8260-46d5e5f6b85e_976_dldesign_0_cycle1_af2pred (protein)
chain: SSEEIEEKNRKVSEVVHHAIKAIKAYADPALRDAYLAKAKAILPDAADALAAQVDAAKTGSTADAILNVADIAWDALT
binding in a display sort: not found

B23: design_606_b60ff77f-1541-4e5f-8260-46d5e5f6b85e_1075_dldesign_0_cycle1_af2pred (protein)
chain: AEEKEKKAKEAAEKAEKFIEKAKKAIKEGDLFSAQAYVEAAKHAAEVAKKYDPEVGEKLLKKVEEVEKEI
binding in a display sort: not found

B24: design_606_b60ff77f-1541-4e5f-8260-46d5e5f6b85e_1085_dldesign_0_cycle1_af2pred (protein)
chain: ATAKEAAEYAEKAREYMVELEYERIKAKREGDEETAKRLEKAIEEVREKLKKAREAMKAGDKEKALEYSKEALEIAKKAVEELKA
binding in a display sort: not found

B25: design_606_b60ff77f-1541-4e5f-8260-46d5e5f6b85e_1622_dldesign_0_cycle1_af2pred (protein)
chain: NDKELSKKVHEGYELVAEYEQDPSFIKKNKEKAKEIAKKAEEAAKAAEEGAKKYPELAKALEKIAKKAKEVAKEAKKVAK
binding in a display sort: not found

B26: design_606_b60ff77f-1541-4e5f-8260-46d5e5f6b85e_1676_dldesign_0_cycle1_af2pred (protein)
chain: DEAVKKAKELAKKLLEEAKKAAKKGDVETVKAIAKEAKAKAEEAEKNEGFKAAAELYSAYFRIEHMAESLA
binding in a display sort: not found

B27: design_606_b60ff77f-1541-4e5f-8260-46d5e5f6b85e_2038_dldesign_0_cycle1_af2pred (protein)
chain: EAKEKAKLLKEAAKLAKEAAKAAADKEKAKKLATEAADLAIKAGDYKTNGYMESAILNAEAGNAEAAKAAAEKAAKRAEEKAKKL
binding in a display sort: not found

B28: design_606_b60ff77f-1541-4e5f-8260-46d5e5f6b85e_2085_dldesign_0_cycle1_af2pred (protein)
chain: ERKQEAAELAERLLEKGEKGDEFTGSAYVTRAAHAIGEALGDEEVEKEIEEANKKDVKEGIKLAREKLEELRAA
binding in a display sort: not found

B29: design_606_b60ff77f-1541-4e5f-8260-46d5e5f6b85e_1592_dldesign_0_cycle1_af2pred (protein)
chain: AAAAAAAAERAAIQKELDEIRDKYLEELEKNPENAEEIIKKAKEAVEALAKKHAKFAEEILKGGNGYVSLIEATAKMLERRKKEE
binding in a display sort: not found

B30: design_606_b60ff77f-1541-4e5f-8260-46d5e5f6b85e_1497_dldesign_0_cycle1_af2pred (protein)
chain: MEEESKKYIETATALLEEAKKALEEDKEKGLKLLEEASALAYEKAAEARQLGDKETAEKLREIAKEAREAAKKAR
binding in a display sort: not found

B31: design_606_b60ff77f-1541-4e5f-8260-46d5e5f6b85e_1298_dldesign_0_cycle1_af2pred (protein)
chain: KEEEEKQIKELKEKVEKLKKEAEEAKTAEEALKVFKEARKVGKEARKLAEKASPELAKKAKEVAKEAAKVAELAAEKYAEKKSEEIRK
binding in a display sort: not found

B32: design_606_b60ff77f-1541-4e5f-8260-46d5e5f6b85e_2269_dldesign_0_cycle1_af2pred (protein)
chain: ITEDEVVEINNKGSKEGPLWKEAADYAIKALSYKIIAELVLSSENAEEDHKKALAKAEEYEAKYKEKLEKAEKAKKEK
binding in a display sort: not found

B33: design_606_b60ff77f-1541-4e5f-8260-46d5e5f6b85e_1627_dldesign_0_cycle1_af2pred (protein)
chain: EEEKKKKYEELLKKAREEMEKLGKEFKKAVEKGDSKAASEAFRKAVKVAREAGEEAKKLGPEGEELEKELSQLLLEIAD
binding in a display sort: not found

B34: design_606_b60ff77f-1541-4e5f-8260-46d5e5f6b85e_1326_dldesign_0_cycle1_af2pred (protein)
chain: AEAEKKAEEAAKEAEKIYKEMLKAVETKSKEEAAKFAKEAAEKLKKLAKKIYEATGKVPLEVLLALAEARVIAKK
binding in a display sort: not found

B35: design_606_b60ff77f-1541-4e5f-8260-46d5e5f6b85e_1003_dldesign_0_cycle1_af2pred (protein)
chain: SMKEKEEKYKEAKEKLEKQREAVKEGEKLAKESPEMGLALMRAAVKRAEEVAKKLEKEDPEKGPEAKKMAEEVRKLAKEAEKKIKEEL
binding in a display sort: not found

B36: design_606_b60ff77f-1541-4e5f-8260-46d5e5f6b85e_1975_dldesign_0_cycle1_af2pred (protein)
chain: AEAESQKVLDTAAELEADLILLGYKKPEIKEQALEDAKKVRRNAREAAGLILKDPEKGKKLAEETEKEGKELIKKYEEEV
binding in a display sort: not found

B37: design_606_b60ff77f-1541-4e5f-8260-46d5e5f6b85e_1160_dldesign_0_cycle1_af2pred (protein)
chain: AEAARRAALVAKVDAAFDDAGKTISEAKEKTPEEAKALVDAAIAKANAEAKAHPEAAKGFNAVADTAKSMGERIIAEKLA
binding in a display sort: not found

B38: design_606_b60ff77f-1541-4e5f-8260-46d5e5f6b85e_1599_dldesign_0_cycle1_af2pred (protein)
chain: MPVVKAVSEYTKFVVSKMREAAAAGASEEELVGAVEEGEKYGEELGKKIGEEALEAVKDLSEMFKESARAAARARKA
binding in a display sort: not found
